A selection: hits, their analogues and other compounds. The true share with any hit is near 12%.
VP16 counter – VP16 counterscreen qHTS for inhibitors of ROR gamma transcriptional activity | Drosophila S2 Gal4-VP16 UAS-luciferase, luminescence, 20 h | Potency, µM (titrated, usually from 53.6 µM), without a hit: at the highest dose activity, negative = inhibition, most hits filed as inhibitors | 3.5% of 310,000 active | AID 2546, 2010;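 further: Gal4-VP16 expression switched on by copper sulfate through the metallothionein promoter; nearly all actives have a fitted effect of over 50% in size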
RORgamma inh – qHTS for inhibitors of ROR gamma transcriptional activity; 5.4% of 310,000 active; AID 2551, 2010; Nuclear receptor ROR-gamma (Mus musculus), P51450; Drosophila S2 Gal4-RORgamma UAS-luciferase reporter, 20 h; Potency, µM (series often up to 53.6 µM), without a hit: at the top dose activity change, negative = inhibition, most hits filed as inhibitors; further: nearly all actives have a fitted effect of over 60% in size
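Stably transfected Drosophila Schneider cells are the test system, with ROR gamma fused to Gal4 and luciferase under UAS control; luminescence is read after 20 hr of 700 uM copper sulfate induction at ambient temperature.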
PLK1 PBD block – qHTS for Inhibitors of PLK1-PDB (polo-like kinase 1 - polo-box domain): Primary Screen; Serine/threonine-protein kinase PLK1 (Homo sapiens), P53350; Plk1 PBD binding of FITC phosphopeptide, fluorescence polarization; Potency, µM, for the others: max response, negative = inhibition, actives largely listed as inhibitors; 2.8% of 360,000 active; AID 720504, 2013; further: series mostly up to about 57 µM; nearly all actives have a fitted effect of over 65% in size
Sfp inh – qHTS Assay for Inhibitors of Bacillus subtilis Sfp phosphopantetheinyl transferase (PPTase) | Biochemical Sfp PPTase activity, qHTS | Potency, µM, for inactives: largest response in the series, negative = inhibition, most hits filed as inhibitors | 3.5% of 310,000 active;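 further: the enzyme is Sfp with the accession as filed and its product quenches rhodamine fluorescence; 0% = enzyme reaction without inhibitor and -100% = no enzyme wells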
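Step 1, compound plus 15 nM Sfp-PPTase, 15 min, room temperature. Step 2, add rhodamine-CoA (5 uM) and BHQ-2-YbbR (12.5 uM). Step 3, read 525/598 nm fluorescence at 0 and 30 min.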
ALDH1A1 block – qHTS Assay for Inhibitors of Aldehyde Dehydrogenase 1 (ALDH1A1). Purified ALDH1A1, NADH fluorescence, propionaldehyde substrate. Aldehyde dehydrogenase 1A1 (Homo sapiens), P00352. Potency, µM (doses to about 75.3 µM), for the others: top-dose activity, negative = inhibition, usual class: inhibitors. 7.3% of 220,000 active. AID 1030, 2008; active means well fitted inhibition curve with a large enough effect, not every such curve was filed as active; inconclusive means small, poorly fitted or top-dose-only effect, or another doubt; inactive means no such curve, though single readings can be large or run the other way;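 further: plate controls were no enzyme wells and a reference inhibitor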
Target sequence (P00352 whole entry, looked up): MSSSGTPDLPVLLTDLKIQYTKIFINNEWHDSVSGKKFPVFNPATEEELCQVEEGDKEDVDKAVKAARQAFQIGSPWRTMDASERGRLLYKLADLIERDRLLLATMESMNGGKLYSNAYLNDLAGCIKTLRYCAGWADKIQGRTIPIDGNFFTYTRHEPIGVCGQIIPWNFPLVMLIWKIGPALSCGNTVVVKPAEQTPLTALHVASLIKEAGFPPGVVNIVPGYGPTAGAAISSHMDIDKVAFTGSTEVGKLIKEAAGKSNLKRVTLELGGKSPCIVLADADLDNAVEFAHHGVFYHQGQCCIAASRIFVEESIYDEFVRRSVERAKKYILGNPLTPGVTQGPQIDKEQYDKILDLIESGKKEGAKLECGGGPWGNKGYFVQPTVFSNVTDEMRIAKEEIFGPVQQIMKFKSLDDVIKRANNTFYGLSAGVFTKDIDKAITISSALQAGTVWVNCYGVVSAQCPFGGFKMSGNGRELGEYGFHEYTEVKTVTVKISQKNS
Starred values were filed as active, the others as inactive; ? = inconclusive; . = no result given; [ ] = another dose, or the depositor's remark. Unless noted, the call rests on the fitted dose curve; in most records, active means well fitted curve in the direction sought with a large enough effect; inconclusive means small, poorly fitted or top-dose-only effect, or another doubt; inactive means no such curve, though single readings can be large; an effect the other way counts as inactive or inconclusive. Unless noted, on the % scale 0 is the no-effect control and ±100 the full control effect; potency means the concentration at half of the fitted maximal effect.

SMILES | VP16 counter | RORgamma inh | PLK1 PBD block | Sfp inh | ALDH1A1 block
Cc1ccc(S(=O)(=O)NCCCCCC(=O)Nc2nccs2)cc1 | 2% | -18% | -13% | 5% | 16µM*
CCn1nnnc1SCC(=O)N1c2ccccc2Sc2ccccc21 | -2% | -7% | -15% | -5% | 13µM*
Oc1ccc(-c2cn3c(n2)SCC3)cc1 | -4% | 0% | -10% | -2% | -1%
Cc1ccc(NC(=O)c2ccc3nc(N4CCOCC4)sc3c2)c(Cl)c1 | ? | -19% | ? | 50µM* | .
CCOc1cccc(C(=O)Nc2ccc3c(c2)OCCO3)c1 | -24% | -37% | 3% | 1% | .
Cc1nnc(SCc2ccc([N+](=O)[O-])cc2)o1 | -13% | 29% | 3.8µM* | -1% | -8%
CCOC(=O)c1ccc(NC(=O)c2ncn3c2C(=O)N[C@H](C)C3)cc1 | . | . | -2% | . | .
Cc1ccccc1NC(=O)C(=O)N/N=C/c1cccc(Br)c1 | -23% | -11% | -7% | 25% | 17%
COc1ccc(CC(=O)OCN2C(=O)c3ccccc3C2=O)cc1 | 1% | 19% | -24% | 6% | -14%
COc1ccccc1OCC(=O)N/N=C(\C)c1ccc2ccccc2c1 | . | . | -1% | . | .
CCc1c(C(C)S(=O)(=O)c2ccc(C)cc2)[nH]c(=O)n1-c1ccc(C)cc1 (centres undefined) | 6% | ? | 27µM* | 56µM* | ?
S=C(Nc1ccccc1)NC1CCN(Cc2ccccc2)CC1 | -15% | 7% | -16% | -2% | 14µM*
CCN(CC)CCOCCOC(=O)C(CC)(CC)c1ccccc1 (tested in a mixture with another compound) | -15% | 1%[10 µM] | . | -2% | .
CC(C)c1ccccc1OCCNC(=S)NC(=O)c1cccnc1 | ? | 3.5µM* | -1% | 3% | ?
NC(=S)c1cnn2c(-c3cccc(C(F)(F)F)c3)ccnc12 | 10µM* | 4µM* | -8% | 3% | .
NS(=O)(=O)c1ccc(NC(=S)NCC2CCCO2)cc1 (centres undefined) | 4% | -17% | 24µM* | 45µM* | 28µM*
CCc1nnc(NS(=O)(=O)c2ccc(N)cc2)s1 | -8% | -8% | 0% | -1% | .
COc1cccc(CNCc2cccc(OC)c2O)c1O | . | . | 3% | . | .
O=c1c(-c2ccc(Br)cc2)[n+]([O-])c2ccccc2n1OCc1ccccn1 | -11%[10 µM] | 3% | 24µM* | 0% | 6%
Cn1c(CCNC(=O)c2ccco2)nc2cc(NS(=O)(=O)c3ccccc3)ccc21 | 2% | 19% | -1% | 10% | 20µM*
COc1ccc(C2C=C(c3ccccc3)Nc3nc(CCCO)nn32)cc1 (centres undefined) | -10% | 28% | -14% | 5% | ?
O=C1CCCCC1Nc1ccc2ccccc2c1 (centres undefined) | . | . | -12% | . | .
CCOc1ccc(-c2noc(-c3csc([C@@H]4O[C@H](CO)[C@H](O)[C@H](O)[C@H]4O)n3)n2)cc1 | . | . | -10% | . | .
O=[N+]([O-])c1ccc(Cl)c(CNc2ncnc3c2ncn3[C@@H]2CCCCO2)c1 | . | . | . | . | -9%[13.5 µM]
COC(=O)[C@@]1(Cc2ccccc2)[C@H]2c3cc(C(=O)N(C)C)n(Cc4ccccn4)c3C[C@H]2CN1C(=O)c1ccccc1 | 11% | -30% | . | 2% | -3%
SMILES | VP16 counter | RORgamma inh | PLK1 PBD block | Sfp inh | ALDH1A1 block
COc1cccc(N/C=C/C(=O)c2ccc(Cl)cc2)c1 | 13µM* | 10µM* | -7% | -29% | ?
Cc1ccc(Cl)c(OCCCN(C)Cc2ccccc2)c1 | -14% | -26% | -12% | 45µM* | .
CCN(CC)CCNC(=O)c1ccc(Cc2nc3ccccc3[nH]2)cc1 | . | . | . | . | 11%
Cc1ccccc1NC(=O)CSC(N)=O | ? | -97% | ? | 14µM* | 0.79µM*
Cc1sc2nc(CSc3nnnn3-c3ccc(Cl)cc3)[nH]c(=O)c2c1C | ? | ? | -10% | 79µM* | ?
CC1(C)CC(=O)C(N=Nc2ccc(Br)cc2)=C(O)C1 | 2% | 36% | -14% | 24% | .
N#CC1=C(S)N(c2ccccc2)C2(CCCCC2)NC1=O | ? | 13µM* | -2% | 28µM* | 8%
Cc1ccc(OCc2nc(-c3ccccn3)n[nH]2)cc1 | 5µM* | 3.2µM* | -2% | -2% | 6%
COc1ccc([C@H]2CC(=O)C[C@@H](CCn3cc(CCc4ccccc4)nn3)O2)cc1 | . | . | -1% | . | .
COc1ccccc1OCC(=O)Sc1ccc(C)cc1 | -8% | -11% | 3µM* | -6% | -4%
COCCN1C(=O)CN(S(C)(=O)=O)CC1(C)C(=O)Nc1c(C)cccc1C (centres undefined) | . | . | -12% | . | .
Cc1nc2c(nnn2Cc2ccccc2)c(=O)[nH]1 | 8% | 1% | 4.7µM* | 3% | -1%
COC(=O)c1ccc(C(/C=C/[C@@H](C)C(=O)NCc2ccc(OC)c(O)c2)NC(=O)OCc2ccccc2)cc1 (some centres undefined) | 5% | 45% | . | -16% | ?
COc1ccc(S(=O)(=O)N[C@H](C(=O)N2CC[C@@]3(O)CCCC[C@H]3C2)c2ccccc2)cc1 | -3% | 8% | 4% | 12% | 13µM*
C/C(=N\NC(=O)c1ccoc1C)c1ccc(Br)s1 | 11µM* | 6.3µM* | 4% | 9% | .
Nc1nnnn1/N=C/c1cc(Cl)ccc1O | -7% | -6% | ? | 13% | .
O=C(CN1C(=O)CCC1=O)Nc1nc(-c2ccccn2)cs1 | -14% | -18% | -13% | 50µM* | -13%
OB(O)c1ccc(Br)cc1 | 0% | 0% | . | 22% | 3%
CC(=O)N1CCC(C(=O)Nc2cc(S(=O)(=O)N3CCCCC3)ccc2C)CC1 | . | . | -14% | . | .
COc1ccc(S(=O)(=O)N2CCC[C@H]2C(=O)N2CCC[C@H]2C(=O)NCc2ccncc2)cc1C | . | . | 5% | . | .
O=C(NC(=S)NCCc1ccccc1)C1CCCCC1 | 4µM* | 2.8µM* | -11% | 16% | ?
c1ccc(COc2ccc(-c3sc(Nc4ccccc4)n[n+]3-c3ccccc3)cc2)cc1 | ? | -31% | . | 56µM* | .
CCN(Cc1ccncc1)Cc1cn[nH]c1-c1ccc(OC)cc1F | 4% | 24% | 0% | 6% | 14µM*
CC(C)COC(=O)c1cccc2c1-c1ccccc1/C2=N\O | 11µM* | ? | -2% | -7% | 8%
CC(S)C(=O)NCC(=O)O (centres undefined) | -2% | -10% | . | -19% | 18µM*
C[C@@H](CO)NC(=O)c1nc[nH]c1C(=O)N[C@H](C)c1ccccc1 | . | . | -6% | . | .

Screening data deposited in PubChem by National Center for Advancing Translational Sciences (NCATS).
